Data as given in PubChem BioAssay (NCATS).
Where “and” joins values, the source holds several entries; their conditions need not be identical. Equal values may be shown once. Results filed as inconclusive are left out. Calls of active or inactive are those of the source. Unless noted, calls come from the whole dose curve; as a rule, active = well fitted curve in the direction sought with a large enough effect; inconclusive = small, poorly fitted or top-dose-only effect, or another doubt; inactive = no such curve, though single readings can be large; an effect the other way counts as inactive or inconclusive.

Assays:
[1] = Cell Viability - MRC5 (AID 434; calls by dose curve;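 note: potency is the fitted concentration of half-maximal effect; cells exposed to compound for 40 hours at 37 °C; potency reflects cytotoxicity seen as loss of intracellular ATP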); settings: MRC5 lung fibroblast viability, qHTS
Procedure, shortened: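 ATP luminescence read-out (CellTiter-Glo, 20 min RT) after 40 hr, 37 °C compound exposure of 1500 MRC5 cells/well. Data normalized to DMSO (basal) and 100 uM tamoxifen (100% inhibition); AC50 from standard Hill equation.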

[2] = Cell Viability - HUV-EC-C (AID 542); settings: HUV-EC-C endothelial cell viability, qHTS; series mostly up to 92.2 µM;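 note: cells exposed to compound for 40 hours; % is set by controls: 0 for no effect and ±100 for the full control effect; nearly all actives have a fitted effect of over 35% in size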
Procedure, shortened: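 CellTiter-Glo luminescence measured ATP loss in HUV-EC-C cells (1000/well) after 40 hr compound exposure at 37 °C, in complete culture medium. Concentration-response data were Hill-fitted to give AC50.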

[3] = Cellular Toxicity (caspase-3) HepG2 (AID 654); settings: HepG2 caspase-3 activation, luminescence; series mostly up to 92.2 µM;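 note: cells exposed to compound for 16 hours before reading; 0% = DMSO alone and 100% = caspase signal from 100 µM tamoxifen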
Procedure, shortened: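 Caspase 3/7 activation is measured as a luminescence increase (aminoluciferin substrate) after 16 h compound exposure of human hepatocarcinoma HepG2 cells. AC50 values are Hill fits, scaled between DMSO baseline and 100 uM tamoxifen stimulation.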

[4] = Cellular Toxicity (caspase-3) HUV-EC-C (AID 656); settings: HUV-EC-C cells, caspase-3 activation (apoptosis); series mostly up to 92.2 µM
Procedure, shortened: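 Concentration-dependent caspase 3/7 induction was assessed in HUV-EC-C cells exposed for 16 hours. Data scaled between DMSO and tamoxifen (100 uM) controls.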

[5] = Cellular Toxicity (caspase-3) MRC-5 (AID 659); settings: MRC-5 cells, luminescence, normalized: DMSO 0%, 10 µM staurosporine 100%; series mostly up to 91.7 µM
Procedure, shortened: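 MRC-5 fibroblasts, 1500/well; 16 h cpd, 37 °C; Caspase-Glo 3/7, 1 h RT; lumi read. Norm: DMSO = 0%, 10 uM staurosporine = 100%. Hill-fit AC50 from qHTS conc-response.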

[6] = Cellular Toxicity (caspase-3) SK-N-SH (AID 661); settings: SK-N-SH caspase-3 activation, qHTS, DMSO as zero, staurosporine as full; series mostly up to 91.7 µM
Procedure, shortened: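 Caspase 3/7 activation was read by luminogenic substrate cleavage after 16 hour treatment of SK-N-SH cells. Signal was scaled between DMSO and 10 uM staurosporine, and concentration-response data were fitted with the Hill equation for AC50.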

[7] = Cellular Toxicity (caspase-3) Hek293 (AID 664); settings: HEK293 caspase-3 activation, DMSO = 0%, 100 µM tamoxifen = 100%; at 92.2 µM (top of the series);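 note: cells exposed to compound for 16 h at 37 °C before readout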
Procedure, shortened: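 Concentration-response qHTS: caspase 3/7 activation measured by luminescent aminoluciferin substrate cleavage after 16 h compound exposure of Hek 293 cells. AC50 from Hill equation, with DMSO as basal and 100 uM tamoxifen as 100%.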

[8] = Cellular Toxicity (caspase-3) N2a (AID 665); settings: N2a cells, luminescence, normalized: DMSO 0%, 10 µM staurosporine 100%; series mostly up to 92.2 µM;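 note: compound exposure lasted 16 h at 37 °C before readout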
Procedure, shortened: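 Caspase-3/7 activation measured as luminescence from Caspase-Glo reagent (1 h, room temperature) after 16 h compound exposure of mouse N2a cells. AC50 values from Hill-equation concentration-response, scaled between DMSO and 10 uM staurosporine.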

[9] = Cellular Toxicity (caspase-3) NIH 3T3 (AID 666); settings: NIH 3T3 caspase-3 activation, apoptosis/toxicity, 0% DMSO, 100% is 100 µM tamoxifen; series mostly up to 92.2 µM;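 note: 0% = DMSO basal and 100% = 100 µM tamoxifen stimulation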
Procedure, shortened: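 Caspase-Glo 3/7 luminescence reported caspase activation in 1000 NIH 3T3 cells/well after 16 h compound exposure at 37 C. DMSO set basal and 100 uM tamoxifen set 100% stimulation; concentration-response modeled with the Hill equation for AC50.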

[10] = Cellular Toxicity (caspase-3) Renal Proximal Tubule (AID 667); settings: renal proximal tubule cells, primary cells freshly taken from rat; Potency: caspase-3 activation; series mostly up to 91.7 µM;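 note: cells exposed to compound for 16 hours at 37 °C before detection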
Procedure, shortened: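 Caspase-Glo 3/7 read-out, rat primary kidney proximal tubule cells. Compound exposure 16 h, 37 °C; detection after 1 h at RT. Activity scaled to DMSO and 10 uM staurosporine.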

[11] = MultiTox-Fluor Cytotoxicity Assay - LYMP1-001 - Dead Cells (AID 946); settings: LYMP1-001 lymphoblastoid cells, dead-cell protease fluorescence; series mostly up to 92.2 µM;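 note: 0% = DMSO and 100% = tetraoctylammonium bromide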
Procedure, shortened: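 LYMP1-001 lymphoblastoid cells (2500/well) treated 16 h at 37 C. Dead-cell protease cleavage of bis-AAF-R110 read at Ex/Em 485/520. Normalized to DMSO and 15 uM tetraoctylammonium bromide; AC50 from Hill fits.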

[12] = MultiTox-Fluor Cytotoxicity Assay - LYMP1-003 - Dead Cells (AID 961); settings: LYMP1-003 lymphoblastoid cells, dead-cell protease fluorescence; series mostly up to 92.2 µM;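 note: 0% = DMSO and 100% = tetraoctylammonium bromide; nearly all actives have a fitted effect of over 70% in size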
Procedure, shortened: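 LYMP1-003 human lymphoblastoid cells (2500/well) exposed to compound 16 h at 37 C in complete medium; dead-cell protease read with bis-AAF-R110 fluorescence (Ex/Em 485/520) after 60 min at room temperature. Normalized to DMSO and 15 uM tetraoctylammonium bromide; AC50 from Hill fit.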

[13] = MultiTox-Fluor Cytotoxicity Assay - LYMP1-003 - Live Cells (AID 962); settings: LYMP1-003 lymphoblastoid cells, MultiTox-Fluor live-cell protease fluorescence; series mostly up to 92.2 µM;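 note: 0% = DMSO only and full loss = 92 µM tetraoctylammonium bromide; cytotoxic hits lower the live-cell protease signal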
Procedure, shortened: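 Live-cell protease activity (GF-AFC substrate, 405/510 nm, 60 min at room temperature) after 16 h, 37 C compound exposure of human lymphoblastoid LYMP1-003 cells; concentration-response fitted to the Hill equation for AC50.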

[14] = Cell Viability - LYMP1-003 - Assay at 24 hr (AID 963); settings: LYMP1-003 lymphoblastoid cell viability; series mostly up to 92.2 µM;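 note: plate controls were DMSO only for no effect and tetraoctylammonium bromide positive control for full effect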
Procedure, shortened: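 Concentration-response qHTS: ATP loss measured by CellTiter-Glo luminescence after 24 h compound exposure at 37 C. Cells were LYMP1-003 human lymphoblastoid, 2500 per well. AC50 derived via standard Hill equation modeling.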

[15] = Cell Viability - LYMP1-002 - Assay at 24 hr (AID 993); settings: LYMP1-002 lymphoblastoid cells viability; series mostly up to 92.2 µM; note: % is set by controls: 0 for no effect and ±100 for the full control effect
Procedure, shortened: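 qHTS cytotoxicity at 24 h: CellTiter-Glo ATP luminescence in lymphoblastoid line LYMP1-002 incubated with compound at 37 °C. Concentration-response modeled with the Hill equation for AC50; tetraoctylammonium bromide served as positive control.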

[16] = qHTS Assay for Identification of Small Molecule Inducers of Hypoxia Response (AID 2120; active = well fitted curve in the direction sought with a large enough effect in the signal ratio, with a control signal flat, not every such curve was filed as active; the % refers to the signal ratio; note: 0% is about no effect); settings: hypoxia response reporter cells, beta-lactamase ratio readout; series mostly up to 104 µM
Procedure, shortened: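 Reporter induction read as the CCF4 blue/green (460nm/530nm) emission ratio after 2.5 h dye loading at room temperature. ME-180 HRE-beta-lactamase cells received titrated compounds for 17 h at 37 degrees Celsius; AC50 values derived.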

[17] = biological target: Peroxisome proliferator-activated receptor alpha (Homo sapiens) (UniProt Q07869); test: qHTS assay for small molecule agonists of the peroxisome proliferator-activated receptor alpha (PPARalpha) signaling pathway (AID 651778); settings: PathHunter PPARalpha complementation, chemiluminescence, 6 h; max response: hits give high values; note: % of control where 0% means no effect
Procedure, shortened: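 Enzyme-fragment complementation assay in which ligand-bound PPARalpha translocates and forms an active enzyme that generates chemiluminescence. Cells were plated overnight, exposed to compound for 6 hr at 37 C, and then given detection reagent for 60 min at room temperature.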

[18] = qHTS assay for small molecule agonists of the antioxidant response element (ARE) signaling pathway measured by Nrf2-dependant transcriptional activity - cell viability counter screen (AID 720653; active = well fitted curve in the direction sought with a large enough effect in the repeat runs; an effect the other way counts as inactive or inconclusive; note: % is set by controls: 0 for no effect and ±100 for the full control effect); settings: ARE-bla HepG2 viability, CellTiter-Glo ATP luminescence, 16 h; max response: hits give low values
Procedure, shortened: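 ARE-bla HepG2 cells treated with compounds for 16 h at 37C; this counter screen measures viability as intracellular ATP by CellTiter-Glo luminescence after 30 min at room temperature.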

[19] = qHTS assay for cell viability of HEK293 cells (AID 743288); settings: ATP luminescence (CellTiter-Glo), 18 h; max response: hits give low values; note: % is set by controls: 0 for no effect and ±100 for the full control effect; nearly all actives have a fitted effect of over 50% in size
Procedure, shortened: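 HEK293, 18 h, 37 C, ATP luminescence. Cells at 2,000/well were allowed at least 5 h to settle before dosing; CellTiter-Glo developed 30 min at RT.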

[20] = qHTS assay for cell viability of the p53RE-bla HCT-116 cell line (AID 743292); settings: p53RE-bla HCT-116 viability, ATP luminescence, 16 h; series mostly up to 95 µM; note: % is set by controls: 0 for no effect and ±100 for the full control effect; nearly all actives have a fitted effect of over 55% in size
Procedure, shortened: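 ATP-based luminescence, 16 h compound exposure at 37 C, p53RE-bla HCT-116 cells at 4,000/well.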

Peroxisome proliferator-activated receptor alpha (Homo sapiens), sequence (Q07869 whole entry, looked up, the tested form may be a part): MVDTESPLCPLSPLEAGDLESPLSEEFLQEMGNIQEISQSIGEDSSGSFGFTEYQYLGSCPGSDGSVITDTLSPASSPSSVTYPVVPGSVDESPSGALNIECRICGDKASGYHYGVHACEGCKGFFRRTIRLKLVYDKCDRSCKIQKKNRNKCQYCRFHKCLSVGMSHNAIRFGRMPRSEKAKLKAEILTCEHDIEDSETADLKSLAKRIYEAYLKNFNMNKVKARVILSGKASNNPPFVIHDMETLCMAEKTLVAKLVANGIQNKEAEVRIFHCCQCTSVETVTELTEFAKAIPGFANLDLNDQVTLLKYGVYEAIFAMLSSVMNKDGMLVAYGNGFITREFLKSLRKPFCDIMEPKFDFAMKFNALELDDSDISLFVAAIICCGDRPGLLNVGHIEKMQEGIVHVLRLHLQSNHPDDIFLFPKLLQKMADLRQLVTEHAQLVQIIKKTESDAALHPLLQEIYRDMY

O=C(OCc1ccccc1)c1ccccc1O
inactive: Potency [1] > 92 µM | Potency [2] | Potency [3] | Potency [4] | outcome [5] | outcome [6] | caspase-3 activation [7] -1.91% | outcome [8] | outcome [9] | Potency [10] | Potency [11] | Potency [12] | Potency [13] | Potency [14] | Potency [15] | Potency [16] | max response [17] -2.61% and -0.719% | max response [18] 4.39% and 10% | max response [19] 9.47% and -5.04% | Potency [20]

c1ccc(CSCc2ccccc2)cc1
inactive: Potency [1] > 92 µM | Potency [2] | Potency [3] | Potency [4] | outcome [5] | outcome [6] | caspase-3 activation [7] 0.61% | outcome [8] | outcome [9] | Potency [10] | Potency [11] | Potency [12] | Potency [13] | Potency [14] | Potency [15] | Potency [16] | max response [17] -0.51% | max response [18] -4.18% | max response [19] 1.27% | Potency [20]

NC(=O)c1ccc([N+](=O)[O-])cc1
inactive: Potency [1] > 92 µM | Potency [2] | Potency [3] | Potency [4] | outcome [5] | outcome [6] | caspase-3 activation [7] 0.417% | outcome [8] | outcome [9] | Potency [10] | Potency [11] | Potency [12] | Potency [13] | Potency [14] | Potency [15] | Potency [16] | max response [17] -2.18% | max response [18] 5.8% | max response [19] 4.95% | Potency [20]

Cc1ccc(C(=O)O)cc1[N+](=O)[O-]
inactive: Potency [1] > 92 µM | Potency [2] | Potency [3] | Potency [4] | outcome [5] | outcome [6] | caspase-3 activation [7] -1.69% | outcome [8] | outcome [9] | Potency [10] | Potency [11] | Potency [12] | Potency [13] | Potency [14] | Potency [15] | Potency [16] | max response [17] -2.73% | max response [18] -1.34% | max response [19] 1.99% | Potency [20]

CCNC(=S)NCC
inactive: Potency [1] > 92 µM | Potency [2] | Potency [3] | Potency [4] | outcome [5] | outcome [6] | caspase-3 activation [7] -2.38% | outcome [8] | outcome [9] | Potency [10] | Potency [11] | Potency [12] | Potency [13] | Potency [14] | Potency [15] | Potency [16] | max response [17] -2.88% | max response [18] -3.61% | max response [19] -6.53% | Potency [20]

O=CC(=O)c1ccccc1
inactive: Potency [1] > 92 µM | Potency [2] | Potency [3] | Potency [4] | outcome [5] | outcome [6] | caspase-3 activation [7] 3.78% | outcome [8] | outcome [9] | Potency [10] | Potency [11] | Potency [13] | Potency [14] | Potency [15] | Potency [16] | max response [17] -2.48% | max response [18] -2.84% | max response [19] -4.94% | Potency [20]
